The text below walks through data of PubChem BioAssay (NCATS).

Records with an inconclusive call do not appear. Entries that show only a call come without a potency. Values without a mark were called inactive. Active and inactive are the calls of the source. Calls come from the whole dose curve; as a rule, active = well fitted curve in the direction sought with a large enough effect; inconclusive = small, poorly fitted or top-dose-only effect, or another doubt; inactive = no such curve, though single readings can be large; an effect the other way counts as inactive or inconclusive.

The first assay in a line: qHTS assay to identify small molecule inhibitors of chordoma cells - UCH-2 (AID 1259356). The conditions noted are these: UCH-2 chordoma viability, CellTiter-Glo ATP luminescence, 48 h; series mostly up to 46.1 µM. (In qHTS, concentration-response curves come from the screen itself.)
As to `CC(=O)O[C@]1(C(C)=O)CC[C@H]2[C@@H]3C=C(Cl)C4=CC(=O)CC[C@]4(C)[C@H]3CC[C@@]21C`, the Potency entry is “inactive”.
`N=C(N)N1CCc2ccccc2C1`: the Potency entry was “inactive”.
Regarding `O=C(NC1CCN(CCc2c[nH]c3ccccc23)CC1)c1ccccc1`, the Potency result is “inactive”.
As for `OC(C#CCN1CCCC1)(c1ccccc1)c1ccccc1`, the Potency result is “inactive”.
On the same count and under the same terms, under `CC(=O)Nc1ccc(OCC(O)CNC(C)C)cc1` (configuration not stated) stands “inactive”.
As for `CCCc1ncc(C[n+]2ccccc2C)c(N)n1`, the Potency entry was “inactive”.
Turning to `COc1cc(N)c(Cl)cc1C(=O)NC1CCN(Cc2ccccc2)CC1`, the Potency result was “inactive”.
On the same count and under the same terms, under `CCN(CC)CCOC(=O)C1(c2ccccc2)CCCC1` stands “inactive”.
`CCCCc1cc2ccccc2c(OCCN(C)C)n1`: the Potency result was “inactive”.
On to `C#C[C@]1(O)CC[C@H]2[C@@H]3[C@H](C)CC4=C(CCC(=O)C4)[C@H]3CC[C@@]21C`, for which the Potency result is “inactive”.
Same read-out and setting: the same measure for `CCN(CC)CCOC(=O)C(Cc1cccc2ccccc12)CC1CCCO1` (configuration not stated): “inactive”.
Same read-out and setting: the same measure for `N#CCC(=O)NN`: “inactive”; for `CC(C)(C)CC(C)(C)c1ccc(O)c(-n2nc3ccccc3n2)c1`: “inactive”.
On the same count and under the same terms, under `CCN1CCCC(OC(=O)C(c2ccccc2)c2ccccc2)C1` (configuration not stated) stands “inactive”.
Take `CO[C@H]1C=CO[C@@]2(C)Oc3c(C)c(O)c4c(O)c(c(/C=N/N5CCN(C)CC5)c(O)c4c3C2=O)NC(=O)/C(C)=C\C=C[C@H](C)[C@H](O)[C@@H](C)[C@@H](O)[C@@H](C)[C@H](OC(C)=O)[C@@H]1C`: the Potency entry is “inactive”.
As to `Cc1cccc(C)c1NC(=O)CN1CCCCCC1`, the Potency entry was “inactive”.
Same read-out and setting: the same measure for `Cn1c(=O)c2[nH]c(Br)nc2n(C)c1=O`: “inactive”.
Still for that read-out and setting: under `c1ccc(-c2nc[nH]c2-c2ccccc2)cc1` stands “inactive”; under `COc1ccc(CN(CCN(C)C)c2ncccn2)cc1`, “inactive”.
`C[N+]1(CC2COC(c3ccccc3)(C3CCCCC3)O2)CCCCC1` (configuration not stated): the Potency result was “inactive”.
For `CCCCCCCCCCCCCCCC(=O)O`, the Potency result is “inactive”.
`CN1CCN(c2cc3c(cc2F)c(=O)c(C(=O)O)cn3-c2ccc(F)cc2)CC1`: the Potency entry is “inactive”.
Still for that read-out and setting: under `O=C(O)P(=O)(O)O` stands “inactive”; under `FC(F)(F)C(F)(F)C(F)(F)C(F)(F)C(F)(F)C(F)(F)C(F)(F)C(F)(F)Br`, “inactive”.
Same read-out and setting: the same measure for `Cc1ccc(O)c([C@H](CCN(C(C)C)C(C)C)c2ccccc2)c1`: “inactive”; for `Cl/C(=C\n1cncn1)c1ccc(Cl)cc1Cl`: “inactive”; for `CC(C)(C)NCC(O)COc1cccc2c1C[C@H](O)[C@H](O)C2` (some centres not stated): “inactive”.
Same read-out and setting: the same measure for `Oc1c(Cl)cc(Cl)c(Cl)c1Cc1c(O)c(Cl)cc(Cl)c1Cl`: “inactive”; for `CC(=O)O[C@]1(C(C)=O)CC[C@H]2[C@@H]3C=C(C)C4=CC(=O)CC[C@]4(C)[C@H]3CC[C@@]21C`: “inactive”; for `Clc1cccc(C(c2ccc3nc[nH]c3c2)n2ccnc2)c1` (configuration not stated): “inactive”.
With `Cc1cc2c(OCC(CNC(C)(C)C)OC(=O)c3ccccc3)cccc2[nH]1` (configuration not stated), the Potency result is “inactive”.
Still for that read-out and setting: the same measure for `CCCCCCCCCCCCCC(=O)OC(C)C`: “inactive”; for `Cc1ccc(-c2ncc(Cl)cc2-c2ccc(S(C)(=O)=O)cc2)cn1`: “inactive”.
On the same count and under the same terms, the same measure for `CCOc1ccc(NC(C)=O)cc1`: “inactive”; for `COc1ccccc1N1CCN(CCCCNC(=O)c2ccc(-c3ccc(C(C)=O)cc3)cc2)CC1`: “inactive”; for `COc1ccc2c(c1)c1c3n2CCN(C)C3=NCC1`: “inactive”.

A short description of a further assay: NS1 protein of Zika virus - qHTS assay to identify small molecule inhibitors in human HEK 293 cells (AID 1347053). Note: nearly all actives have a fitted effect of over 55% in size. The conditions noted are these: HEK293 ZIKV MR766 infection, NS1 TR-FRET, 24 h; series mostly up to 46.1 µM. In a few lines:
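Compound-treated (1 h pre-infection) HEK 293 cells infected with ZIKV MR766, MOI = 0.5; after 24 h at 37 C, NS1 read by TR-FRET; data normalized to uninfected and infected controls.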
Consider `CC(=O)O[C@]1(C(C)=O)CC[C@H]2[C@@H]3C=C(Cl)C4=CC(=O)CC[C@]4(C)[C@H]3CC[C@@]21C`, for which the Potency entry is “inactive”.
Take `N=C(N)N1CCc2ccccc2C1`: the activity change, negative = inhibition was -16.4% [at 4.81 µM].
As for `O=C(NC1CCN(CCc2c[nH]c3ccccc23)CC1)c1ccccc1`, the Potency result was “inactive”.
On the same count and under the same terms, under `OC(C#CCN1CCCC1)(c1ccccc1)c1ccccc1` stands “inactive”; under `CC(=O)Nc1ccc(OCC(O)CNC(C)C)cc1` (configuration not stated), “inactive”.
Same read-out and setting: the same measure for `CCCc1ncc(C[n+]2ccccc2C)c(N)n1`: “inactive”; for `COc1cc(N)c(Cl)cc1C(=O)NC1CCN(Cc2ccccc2)CC1`: “inactive”.
Consider `CCN(CC)CCOC(=O)C1(c2ccccc2)CCCC1`, for which the Potency entry was “inactive”.
Consider `CCCCc1cc2ccccc2c(OCCN(C)C)n1`, for which the Potency entry is “inactive”.
On the same count and under the same terms, the same measure for `C#C[C@]1(O)CC[C@H]2[C@@H]3[C@H](C)CC4=C(CCC(=O)C4)[C@H]3CC[C@@]21C`: “inactive”; for `CCN(CC)CCOC(=O)C(Cc1cccc2ccccc12)CC1CCCO1` (configuration not stated): “inactive”; for `N#CCC(=O)NN`: “inactive”.
With `CC(C)(C)CC(C)(C)c1ccc(O)c(-n2nc3ccccc3n2)c1`, the Potency entry was “inactive”.
Same read-out and setting: under `CCN1CCCC(OC(=O)C(c2ccccc2)c2ccccc2)C1` (configuration not stated) stands “inactive”; under `CO[C@H]1C=CO[C@@]2(C)Oc3c(C)c(O)c4c(O)c(c(/C=N/N5CCN(C)CC5)c(O)c4c3C2=O)NC(=O)/C(C)=C\C=C[C@H](C)[C@H](O)[C@@H](C)[C@@H](O)[C@@H](C)[C@H](OC(C)=O)[C@@H]1C`, “inactive”; under `Cc1cccc(C)c1NC(=O)CN1CCCCCC1`, “inactive”.
Still for that read-out and setting: under `Cn1c(=O)c2[nH]c(Br)nc2n(C)c1=O` stands “inactive”; under `c1ccc(-c2nc[nH]c2-c2ccccc2)cc1`, “inactive”.
In the case of `COc1ccc(CN(CCN(C)C)c2ncccn2)cc1`, the Potency result was “inactive”.
Still for that read-out and setting: under `C[N+]1(CC2COC(c3ccccc3)(C3CCCCC3)O2)CCCCC1` (configuration not stated) stands “inactive”; under `CCCCCCCCCCCCCCCC(=O)O`, “inactive”.
On the same count and under the same terms, under `CN1CCN(c2cc3c(cc2F)c(=O)c(C(=O)O)cn3-c2ccc(F)cc2)CC1` stands “inactive”; under `O=C(O)P(=O)(O)O`, “inactive”.
Still for that read-out and setting: under `FC(F)(F)C(F)(F)C(F)(F)C(F)(F)C(F)(F)C(F)(F)C(F)(F)C(F)(F)Br` stands “inactive”; under `Cc1ccc(O)c([C@H](CCN(C(C)C)C(C)C)c2ccccc2)c1`, “inactive”; under `Cl/C(=C\n1cncn1)c1ccc(Cl)cc1Cl`, “inactive”.
As for `CC(C)(C)NCC(O)COc1cccc2c1C[C@H](O)[C@H](O)C2` (some centres not stated), the Potency entry is “inactive”.
Still for that read-out and setting: the same measure for `Oc1c(Cl)cc(Cl)c(Cl)c1Cc1c(O)c(Cl)cc(Cl)c1Cl`: “inactive”; for `CC(=O)O[C@]1(C(C)=O)CC[C@H]2[C@@H]3C=C(C)C4=CC(=O)CC[C@]4(C)[C@H]3CC[C@@]21C`: “inactive”.
In the case of `Clc1cccc(C(c2ccc3nc[nH]c3c2)n2ccnc2)c1` (configuration not stated), the Potency result is “inactive”.
The same measure, in the same setting: the same measure for `Cc1cc2c(OCC(CNC(C)(C)C)OC(=O)c3ccccc3)cccc2[nH]1` (configuration not stated): “inactive”; for `CCCCCCCCCCCCCC(=O)OC(C)C`: “inactive”.
The same measure, in the same setting: the same measure for `Cc1ccc(-c2ncc(Cl)cc2-c2ccc(S(C)(=O)=O)cc2)cn1`: “inactive”.
On to `CCOc1ccc(NC(C)=O)cc1`, for which the Potency entry is “inactive”.
The same measure, in the same setting: under `COc1ccccc1N1CCN(CCCCNC(=O)c2ccc(-c3ccc(C(C)=O)cc3)cc2)CC1` stands “inactive”.
Same read-out and setting: under `COc1ccc2c(c1)c1c3n2CCN(C)C3=NCC1` stands “inactive”.
